Reference: PubChem BioAssay (NCI)
The panel holds about 83,000 compounds, 20% with a hit somewhere; the sample as a whole holds those more often.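 96-well plates, one dose, 48 hours. Percent growth reported; active if below 10.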 Values without a mark were called inactive. Calls of active or inactive are those of the source.

test system: UACC-257 melanoma; assay: NCI-60 one-dose screen, 48 h (100 = growth as untreated, 0 = no growth, -100 = all killed); details: 10 µM unless noted

Compound | growth
COc1cccc(CC(C)=C(c2ccc(OCCN(C)C)cc2)c2ccc(OCCN(C)C)cc2)c1 | -74.5% (active)
S=c1[nH]nc(-c2cc3ccc2CCc2ccc(cc2)CC3)n1C1CC1 | 105%
COc1ccc(Nc2[nH]n3c(=O)cc(-c4ccccc4)nc3c2C(=O)Nc2ccc(C)cc2)c(OC)c1 | 85.4%
O=c1[nH]c2ccc(Br)cc2c2c1C(c1ccc(Cl)cc1)c1c(ncn3nc(-c4ccco4)nc13)O2 (centres undefined) | 98.3%
COc1cc(-c2nn(-c3cccc(NC(=O)Nc4cc(C(F)(F)F)cc(C(F)(F)F)c4)c3)cc2-c2ccncc2)ccc1Cl | -45.1% (active)
COc1cc(/C=C/C(=O)N2CCN(C(=O)/C=C/c3cc(OC)c(OC)c(OC)c3)CC2)cc(OC)c1OC | 94.3%
CCN(CC)CCOC(=O)C(c1ccccc1)(c1ccccc1)C(C)C | 63.2%
C=C[C@@H]1C[C@H](O)Cc2c(C)cc(C)cc2N1 | 97.6%
N=C(N)c1ccc(-c2cc(Cl)cc(Cl)c2)cn1 | 102%
CCCCCCCCCCCCNC(=O)[C@H]1CSC(c2ccsc2)N1 (some centres undefined) | -87.2% (active)
O=C(NCc1cn(Cc2cccc(Oc3ccccc3)c2)nn1)c1cccnc1Nc1ccc(F)cc1 | 76.8%
CCN1CCN(CC(=O)N2c3cccc4cccc(c34)N(C(=O)CN3CCN(CC)CC3)C2c2cn(-c3ccccc3)nc2-c2cccc([N+](=O)[O-])c2)CC1 | -83.1% (active)
O=S(=O)(NCCCNc1nccc(-n2ccc3cccnc32)n1)c1ccc(Br)cc1 | 118%
COC(=O)C(Sc1ccc(Cl)cc1)C1SC(=S)N(Cc2ccccc2)C1=O (centres undefined) | 92.2%
Cc1ccc2[nH]c(=O)c3c(c2c1)Oc1ncn2nc(-c4ccco4)nc2c1C3c1ccc(Cl)cc1 (centres undefined) | 95.5%
c1ccc(-c2cn(-c3ccccc3)c(-c3ccccc3)n2)cc1 | -45.3% (active)
CCN(CC)CCCC(C)Nc1c2ccc(Cl)cc2nc2cc(OC)c(OC)cc12 (centres undefined) | 46.9%
CN(C)c1cccc2c(S(=O)(=O)/N=C(\N)Nc3nc4ccccc4s3)cccc12 | 78.3%
O=C(Nc1ccc(Cl)c(Cl)c1)NS(=O)(=O)c1cnccc1Oc1ccc(F)cc1 | -7.26% (active)
Cc1ccc2nc(Cl)cc(=O)n2c1 | 112%
Cn1ccc(=O)c(S(N)(=O)=O)c1 | 109%
COc1ccc(-c2c(N)n[nH]c2-c2cc3c(c(OC)c2OC)OCO3)cc1 | 98.7%
CC(=O)Oc1csc(N(C(C)=O)c2cccc(C(F)(F)F)c2)n1 | 88.5%
C=C1CCC2C3(C)COC(C)(C)OC3CCC2(C)C1C/C=C1/C(=O)OCC1Oc1ccccc1OC (centres undefined) | 85.3%
COc1ccc(/C=C\c2cc(OC)c(OC)c(OC)c2)cc1OC(=O)c1cccc(Cn2cc(CCOC(=O)c3cccc(Cn4nnc5c4C(=O)c4ccccc4C5=O)c3)nn2)c1 | 67.3%

test system: M14 melanoma; assay: as above; details: 10 µM unless noted

Compound | growth
CCCCN(CCCC)c1ccc(C(=N)c2ccc(N(CCCC)CCCC)cc2)cc1 | -90.3% (active)
Clc1ccc(-c2nc3ccccc3s2)cc1Cl | 104%
Cc1nc2c3c(ncn2n1)Oc1c(c(=O)[nH]c2ccccc12)C3c1ccc(Cl)cc1 (centres undefined) | 105%
O=C(NNC(=S)Nc1ccccc1)c1cc2ccc1CCc1ccc(cc1)CC2 | 56%
O=C(Nc1ccc2c(c1)OCCO2)C(=O)c1c[nH]c2ccccc12 | 19.9%
COc1ccc2c(c1)C(c1cc(OC)c3c(c1)OCO3)C1=C(COC1=O)N2 (centres undefined) | 5.65% (active)
Fc1ccc(Nc2nc(NCCNc3ccnc4cc(Cl)ccc34)nc(N3CCOCC3)n2)cc1 | -42.7% (active)
S=c1[nH]nc(-c2cc3ccc2CCc2ccc(cc2)CC3)n1-c1ccccc1 | 97.2%
CC(C)(C)NCCC(O)c1cc2c(Cl)cc(Cl)cc2c2cc(C(F)(F)F)ccc12 (centres undefined) | -77.4% (active)
CCN(CC)CCC(CNc1c2ccc(Cl)cc2nc2ccc(OC)cc12)c1ccccc1 (centres undefined) | -87.9% (active)
Cc1ccc(S(=O)(=O)C2=C3C(=C(c4ccccc4)c4ccccc43)CN(S(=O)(=O)c3ccc(C)cc3)C2)cc1 | 70.7%
Cc1ccc(S(=O)(=O)NCCNc2nccc(-c3c(-c4cccc(N)c4)nc4sccn34)n2)cc1 | 107%
CC(C)NCCCNC1=C(Cl)C(=O)c2ccccc2C1=O | 74.3%
COc1cccc(CC(C)=C(c2ccc(OCCN(C)C)cc2)c2ccc(OCCN(C)C)cc2)c1 | -80.5% (active)
S=c1[nH]nc(-c2cc3ccc2CCc2ccc(cc2)CC3)n1C1CC1 | 97.8%
COc1ccc(Nc2[nH]n3c(=O)cc(-c4ccccc4)nc3c2C(=O)Nc2ccc(C)cc2)c(OC)c1 | 95.6%
COc1cc(-c2nn(-c3cccc(NC(=O)Nc4cc(C(F)(F)F)cc(C(F)(F)F)c4)c3)cc2-c2ccncc2)ccc1Cl | -42.1% (active)

Compound | growth
COc1cc(/C=C/C(=O)N2CCN(C(=O)/C=C/c3cc(OC)c(OC)c(OC)c3)CC2)cc(OC)c1OC | 97.1%
CCN(CC)CCOC(=O)C(c1ccccc1)(c1ccccc1)C(C)C | 106%
C=C[C@@H]1C[C@H](O)Cc2c(C)cc(C)cc2N1 | 98.9%
N=C(N)c1ccc(-c2cc(Cl)cc(Cl)c2)cn1 | 96.4%
CCCCCCCCCCCCNC(=O)[C@H]1CSC(c2ccsc2)N1 (some centres undefined) | -77.5% (active)
O=C(NCc1cn(Cc2cccc(Oc3ccccc3)c2)nn1)c1cccnc1Nc1ccc(F)cc1 | 48.1%
CCN1CCN(CC(=O)N2c3cccc4cccc(c34)N(C(=O)CN3CCN(CC)CC3)C2c2cn(-c3ccccc3)nc2-c2cccc([N+](=O)[O-])c2)CC1 | -81.6% (active)
O=S(=O)(NCCCNc1nccc(-n2ccc3cccnc32)n1)c1ccc(Br)cc1 | 110%
COC(=O)C(Sc1ccc(Cl)cc1)C1SC(=S)N(Cc2ccccc2)C1=O (centres undefined) | 100%
Cc1ccc2[nH]c(=O)c3c(c2c1)Oc1ncn2nc(-c4ccco4)nc2c1C3c1ccc(Cl)cc1 (centres undefined) | 100%
CCN(CC)CCCC(C)Nc1c2ccc(Cl)cc2nc2cc(OC)c(OC)cc12 (centres undefined) | -73.7% (active)
CN(C)c1cccc2c(S(=O)(=O)/N=C(\N)Nc3nc4ccccc4s3)cccc12 | 45.3%
Cc1ccc2nc(Cl)cc(=O)n2c1 | 104%
COc1ccc(-c2c(N)n[nH]c2-c2cc3c(c(OC)c2OC)OCO3)cc1 | 101%
CC(=O)Oc1csc(N(C(C)=O)c2cccc(C(F)(F)F)c2)n1 | 77.7%
C=C1CCC2C3(C)COC(C)(C)OC3CCC2(C)C1C/C=C1/C(=O)OCC1Oc1ccccc1OC (centres undefined) | 72.3%
COc1ccc(/C=C\c2cc(OC)c(OC)c(OC)c2)cc1OC(=O)c1cccc(Cn2cc(CCOC(=O)c3cccc(Cn4nnc5c4C(=O)c4ccccc4C5=O)c3)nn2)c1 | -0.552% (active)
